Reference: PubChem BioAssay (NCI)
Values joined by “and” are separate entries in the source; they are usually repeats but may differ in a detail not shown here. Identical values can stand only once. This is part of a sample that, as a whole, favours compounds with a hit. Of some 83,000 tested, about 20% had one in any assay.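 Single-dose data. Exposure time 48 hours. Values below 10 considered active.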 Active and inactive are the calls of the source.

System: MDA-MB-468 breast
Experiment: NCI-60 one-dose screen, 48 h (100 = growth as untreated, 0 = no growth, -100 = all killed)
Details: 10 µM unless noted

Compound | growth
C#CCn1cnc2c(Nc3cccc(NC(=O)C=C)c3)ncnc21 | 78% (inactive)
COc1cccc(C(=O)O)c1OC | 105% (inactive)
Cc1c(Cl)cccc1N=C=S | 97.8% (inactive)
COc1ccc(C(=O)c2cc(OC)c(OC)c(OC)c2)cc1OC(=O)CCl | 63.4% (inactive)
NS(=O)(=O)OCC1OC(n2cnc3cncnc32)C(O)C1O (stereo not given) | 5.51% [0.1 µM] (active) and -18.9% [0.1 µM] (active)
Cc1ccc(NC(=O)Nc2nc3ccccc3s2)cc1NC(=O)Nc1nc2ccccc2s1 | 96% (inactive)
COc1ccc(/C=N/NC2=NC3C(S2)N(C)C(=O)N3C)cc1 (stereo not given) | -8.86% (active)
C=CC(=O)Nc1cccc(Oc2nccc(Nc3nnc(C4CC4)s3)n2)c1 | 102% (inactive)
Clc1ccc(/C=C/c2cc(N3CCOCC3)c3cc(Cl)c(Cl)cc3n2)cc1 | 91.2% (inactive)
O=S1(=O)N(CCNc2nccc(-c3c(-c4cccc(O)c4)nc4sccn34)n2)CCN1Cc1ccccc1 | 94.4% (inactive)
Cc1c(NC(=O)OC[C@@H]2COCCN2)cn2ncnc(Nc3ccc4c(cnn4Cc4cccc(F)c4)c3)c12 | -53.7% (active)
COc1ccc(Oc2ccc(C3CC(c4cc(OC)c(OC)c(OC)c4)=NN3C(C)=O)cc2)cc1 (stereo not given) | 4.96% (active)
C=CCc1cc(Cl)cc2c(OC(C)=O)c(C(C)=O)c(-c3ccccc3)nc12 | 116% (inactive)
CC(C)(O)c1cn(CCCCN2C(=O)C(=O)c3ccccc32)nn1 | 95% (inactive)
NS(=O)(=O)c1ccc(Nc2nc(Nc3ccccc3)nc(N3N=C(c4ccc(Cl)cc4)CC3c3ccc(Cl)cc3)n2)cc1 (stereo not given) | 26.4% (inactive)
Cc1cc(=O)[nH]c2c(C#N)cnn12 | 106% (inactive)
C[C@H](C(=O)Nc1ccc(S(N)(=O)=O)cc1)S(=O)(=O)c1ccccc1 | 102% (inactive)
O=C(NCC(c1ccsc1)N1CCCCCC1)c1ccc(C(F)(F)F)cc1 (stereo not given) | 95.3% (inactive)
CCCCC1COc2cccc3c2N1C=C/C3=C\C(=O)N(C)c1cccc(Cl)c1 (stereo not given) | 84.4% (inactive)
O=c1ccc2nc(C(F)(F)F)nn(-c3ccccc3)c-2c1 | -73.5% (active)

Compound | growth
CC(c1ccc(-n2cccn2)cc1)c1cnc(N2CCc3ccc(C(N)=O)cc3C2)s1 (stereo not given) | 30.1% (inactive)
O=C1OC(/C=C/c2ccccc2)=NC/1=C/c1ccccc1[N+](=O)[O-] | 101% (inactive)
C=C1C(=O)O[C@H]2[C@H]1CC/C(CNC(=O)/C=C/c1ccccc1)=C\CC[C@@]1(C)O[C@@H]21 | -30.2% (active)
C#CCOc1cccc(-c2ncnc3cc(NC(=O)C=C)ccc23)c1 | -8.85% (active)
O=C(Nc1ccccc1C(F)(F)F)C1=NCCCCN1 | 94.8% (inactive)
CNC(=O)c1cc(Oc2ccc3nc(NC(=O)Nc4ccc(F)cc4F)sc3c2)ccn1 | 51.2% (inactive)
O=C(Nc1ccc(Cl)cc1)Nc1ccccc1CNc1nc(Nc2ccc(OCCN3CCCC3)cc2)ncc1Cl | -57.4% (active)
CN1CCN(C(=O)[C@@]2(C)CC[C@]3(C)CC[C@]4(C)C(=CC[C@@H]5[C@@]6(C)CC[C@H](OC(=O)c7cccnc7)C(C)(C)[C@@H]6CC[C@]54C)[C@@H]3C2)CC1 | 92.6% (inactive)
Cn1ccnc1C(=O)/C=C/c1ccc(CC(=O)Nc2ccc(C(F)(F)F)cc2)cc1 | -6.59% (active)
CCCCn1c2cc(OCc3cn(-c4ccc(Cl)cc4)nn3)ccc2c2ccnc(C)c21 | 22.3% (inactive)
COc1cc(Cc2cc(OC)c(O)c(OC)c2)cc(OC)c1O | 65.2% (inactive)
COc1ccc(-c2cc(-c3ccc(OC)c(OC)c3)nc(SCCCC(=O)NO)n2)cc1 | -30.7% (active)
O=C(CSc1nc2sc3c(c2c(=O)n1-c1ccc(Cl)cc1)CCCC3)Nc1nc(-c2cccc(Br)c2)cs1 | 65.1% (inactive)
O=C(NCCCNc1cc(-c2cn(-c3ccccc3)nc2-c2cccc(O)c2)ccn1)Nc1cc(C(F)(F)F)cc(C(F)(F)F)c1 | 70.4% (inactive)
COC(=O)[C@@H](OC)[C@@H]1Cc2cc3cc(OC4CC(OC5CC(O)C(O)C(C)O5)C(O)C(C)O4)c(C)c(O)c3c(O)c2C(=O)[C@H]1OC1CC(OC2CC(OC3CC(C)(O)C(O)C(C)O3)C(O)C(C)O2)C(O)C(C)O1 (stereo not given in full) | -45.6% (active)
CCn1cc(CNc2ccc(C(=O)Nc3ccc4ccccc4c3)cc2)c(C)n1 | 24.5% (inactive)
CCNC(=O)C#Cc1ccc2c(C(=Nc3ccc(CN(C)C)cc3)c3ccccc3)c(O)[nH]c2c1 | 17.2% (inactive)
Clc1ccc2[nH]cc(-c3cncn3CCc3ccc4c(c3)OCO4)c2c1 | 6.19% (active)
OCc1nnn(-c2ccccc2)c1CO | 125% (inactive)
CC(=O)Nc1c(Cl)cc2c(c1Cl)Cc1ccccc1-2 | 70.6% (inactive)
